Assay results from PubChem BioAssay (NCATS).
Records with an inconclusive call do not appear. Calls of active or inactive are those of the source. Calls come from the whole dose curve; as a rule, active = well fitted cell-killing curve with a large enough effect; inconclusive = small, poorly fitted or top-dose-only effect, or effect the other way; inactive = no such curve, though single readings can be large or run the other way.
Potency is the fitted concentration of half-maximal effect.

Assay: Quantitative High-Throughput drug screen in 47 multiple myeloma cell lines against the NCATS MIPE library collection: XG1_PLB cell viability assay (AID 1919866); note: nearly all actives have a fitted effect of over 35% in size
Settings: CellTiter-Glo ATP, 48 h; series mostly up to 45.8 µM; viability: at the top concentration
In short: (§1)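 ATP-based luminescence (CellTiter-Glo, 5 min RT incubation) quantified surviving cells following two days' treatment with MIPE 4.0 agents at 37 °C, 5% CO2.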
With `CC[C@@]1(O)C(=O)OCc2c1cc1n(c2=O)Cc2cc3c(CN(C)C)c(O)ccc3nc2-1` the Potency was 0.0743 µM (active). For `O=c1[nH]cc(F)c(=O)[nH]1`, the Potency was 7.43 µM (active). With `NCCS(=O)(=O)O` the “viability” value was 127% (inactive). For `CC#C[C@]1(O)CC[C@H]2[C@@H]3CCC4=CC(=O)CCC4=C3[C@@H](c3ccc(N(C)C)cc3)C[C@@]21C`, the Potency was 0.743 µM (active). With `CC[N+](CC)(CC)CCOc1cccc(OCC[N+](CC)(CC)CC)c1OCC[N+](CC)(CC)CC` the “viability” value was 93.7% (inactive). For `CC(CCc1ccc(O)cc1)NCCc1ccc(O)c(O)c1` (configuration not stated), the Potency was 23.5 µM (active). In the case of `Cc1ccccc1N1C(=O)c2cc(S(N)(=O)=O)c(Cl)cc2NC1C` (configuration not stated), the “viability” value is reported as 103% (inactive). For `CS(=O)(=O)CCNCc1ccc(-c2ccc3ncnc(Nc4ccc(OCc5cccc(F)c5)c(Cl)c4)c3c2)o1`, the Potency was 0.0187 µM (active). In the case of `COc1ccc2c(c1)c(CC(=O)O)c(C)n2C(=O)c1ccc(Cl)cc1`, the Potency is reported as 5.26 µM (active). With `COc1ccc2[nH]cc(CCNC(C)=O)c2c1` the “viability” value was 123% (inactive). For `NC(=O)NO`, the Potency was 9.35 µM (active). With `CNCCCC12CCC(c3ccccc31)c1ccccc12` the Potency was 26.4 µM (active). For `COc1cc2nc(N3CCN(C(=O)c4ccco4)CC3)nc(N)c2cc1OC`, the Potency was 8.33 µM (active). With `COc1ccccc1OCC(O)CN1CCN(CC(=O)Nc2c(C)cccc2C)CC1` (configuration not stated) the “viability” value was 118% (inactive). With `O=C1c2c(O)ccc(O)c2C(=O)c2c(NCCNCCO)ccc(NCCNCCO)c21` the Potency was 0.332 µM (active). In the case of `CCOC(=O)Nc1ccc(NCc2ccc(F)cc2)nc1N`, the “viability” value is reported as 104% (inactive). For `Nc1nc2c(ncn2COC(CO)CO)c(=O)[nH]1`, the Potency was 23.5 µM (active). For `CN(C)C(=O)C(CCN1CCC(O)(c2ccc(Cl)cc2)CC1)(c1ccccc1)c1ccccc1`, the Potency was 18.7 µM (active). In the case of `CC1COc2c(N3CCN(C)CC3)c(F)cc3c(=O)c(C(=O)O)cn1c23` (configuration not stated), the “viability” value is reported as 122% (inactive). For `CCCCc1oc2ccccc2c1C(=O)c1cc(I)c(OCCN(CC)CC)c(I)c1`, the Potency was 10.5 µM (active). In the case of `COc1ccccc1N1CCN(CC(O)COc2cccc3ccccc23)CC1` (configuration not stated), the “viability” value is reported as 108% (inactive). With `CC(C)NCC(O)c1ccc(O)c(O)c1` (configuration not stated) the Potency was 1.87 µM (active). For `CN(C)CCCN1c2ccccc2CCc2ccc(Cl)cc21`, the Potency was 0.372 µM (active). For `CN(CCOc1ccc(NS(C)(=O)=O)cc1)CCc1ccc(NS(C)(=O)=O)cc1`, the “viability” value was 118% (inactive). For `Cc1cn([C@H]2C=C[C@@H](CO)O2)c(=O)[nH]c1=O`, the “viability” value was 110% [at 92.2 µM] (inactive). For `CCN1CCCC1CNC(=O)c1cc(S(=O)(=O)CC)c(N)cc1OC` (configuration not stated), the “viability” value was 146% (inactive). In the case of `Cn1cnc2c1c(=O)[nH]c(=O)n2C`, the Potency is reported as 14.8 µM (active). With `CN1C(C(=O)Nc2ccccn2)=C(O)c2ccccc2S1(=O)=O` the “viability” value was 104% (inactive). For `CC(C(=O)O)c1cccc(C(=O)c2ccccc2)c1` (configuration not stated), the Potency was 14.8 µM (active). In the case of `CN(Cc1cnc2nc(N)nc(N)c2n1)c1ccc(C(=O)N[C@@H](CCC(=O)O)C(=O)O)cc1`, the Potency is reported as 0.0372 µM (active). For `O=C1N(c2ccccc2)c2ccccc2C1(Cc1ccncc1)Cc1ccncc1`, the Potency was 18.7 µM (active).

Assay: Quantitative High-Throughput drug screen in 47 multiple myeloma cell lines against the NCATS MIPE library collection: VP6_DJ cell viability assay (AID 1919867); note: nearly all actives have a fitted effect of over 40% in size;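 for viability (% of DMSO): 100% = DMSO-only wells and 0% = wells with media alone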
Settings: ATP luminescence, 48 h; series mostly up to 45.8 µM; viability (% of DMSO): at the top concentration
In short: as §1
For `CC[C@@]1(O)C(=O)OCc2c1cc1n(c2=O)Cc2cc3c(CN(C)C)c(O)ccc3nc2-1`, the Potency was 1.48 µM (active). With `O=c1[nH]cc(F)c(=O)[nH]1` the Potency was 5.9 µM (active). With `CC#C[C@]1(O)CC[C@H]2[C@@H]3CCC4=CC(=O)CCC4=C3[C@@H](c3ccc(N(C)C)cc3)C[C@@]21C` the Potency was 0.833 µM (active). In the case of `CC(CCc1ccc(O)cc1)NCCc1ccc(O)c(O)c1` (configuration not stated), the Potency is reported as 16.6 µM (active). In the case of `CS(=O)(=O)CCNCc1ccc(-c2ccc3ncnc(Nc4ccc(OCc5cccc(F)c5)c(Cl)c4)c3c2)o1`, the Potency is reported as 1.66 µM (active). With `COc1ccc2c(c1)c(CC(=O)O)c(C)n2C(=O)c1ccc(Cl)cc1` the Potency was 20.9 µM (active). With `COc1ccc2[nH]cc(CCNC(C)=O)c2c1` the “viability (% of DMSO)” value was 143% (inactive). In the case of `NC(=O)NO`, the Potency is reported as 1.05 µM (active). With `CNCCCC12CCC(c3ccccc31)c1ccccc12` the Potency was 20.9 µM (active). With `COc1cc2nc(N3CCN(C(=O)c4ccco4)CC3)nc(N)c2cc1OC` the Potency was 10.5 µM (active). For `COc1ccccc1OCC(O)CN1CCN(CC(=O)Nc2c(C)cccc2C)CC1` (configuration not stated), the “viability (% of DMSO)” value was 136% (inactive). In the case of `O=C1c2c(O)ccc(O)c2C(=O)c2c(NCCNCCO)ccc(NCCNCCO)c21`, the Potency is reported as 0.662 µM (active). For `Nc1nc2c(ncn2COC(CO)CO)c(=O)[nH]1`, the Potency was 18.7 µM (active). In the case of `CN(C)C(=O)C(CCN1CCC(O)(c2ccc(Cl)cc2)CC1)(c1ccccc1)c1ccccc1`, the Potency is reported as 20.9 µM (active). In the case of `CC1COc2c(N3CCN(C)CC3)c(F)cc3c(=O)c(C(=O)O)cn1c23` (configuration not stated), the “viability (% of DMSO)” value is reported as 186% (inactive). For `CCCCc1oc2ccccc2c1C(=O)c1cc(I)c(OCCN(CC)CC)c(I)c1`, the Potency was 14.8 µM (active). In the case of `COc1ccccc1N1CCN(CC(O)COc2cccc3ccccc23)CC1` (configuration not stated), the “viability (% of DMSO)” value is reported as 122% (inactive). In the case of `CC(C)NCC(O)c1ccc(O)c(O)c1` (configuration not stated), the Potency is reported as 0.0332 µM (active). With `CN(C)CCCN1c2ccccc2CCc2ccc(Cl)cc21` the Potency was 0.935 µM (active). With `NC12CC3CC(CC(C3)C1)C2` the Potency was 3.32 µM (active). In the case of `Cc1cn([C@H]2C=C[C@@H](CO)O2)c(=O)[nH]c1=O`, the “viability (% of DMSO)” value is reported as 122% [at 92.2 µM] (inactive). For `CCN1CCCC1CNC(=O)c1cc(S(=O)(=O)CC)c(N)cc1OC` (configuration not stated), the “viability (% of DMSO)” value was 145% (inactive). For `CN1C(C(=O)Nc2ccccn2)=C(O)c2ccccc2S1(=O)=O`, the “viability (% of DMSO)” value was 134% (inactive). In the case of `CC(C(=O)O)c1cccc(C(=O)c2ccccc2)c1` (configuration not stated), the Potency is reported as 14.8 µM (active). For `CN(Cc1cnc2nc(N)nc(N)c2n1)c1ccc(C(=O)N[C@@H](CCC(=O)O)C(=O)O)cc1`, the Potency was 0.0662 µM (active). For `O=C1N(c2ccccc2)c2ccccc2C1(Cc1ccncc1)Cc1ccncc1`, the Potency was 20.9 µM (active).
